IEC-6 cytotox – cytotoxicity in IEC-6 intestinal epithelial cells, primary screen, cytotoxicity control for KLF5 inhibitor project, cell-based, luminescence; IEC-6 cytotoxicity, luminescence viability; 290,000 compounds, 0.78% hits; inhibition, % at 5 µM; in the data active means inhibition above about 22%;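 further: 0% = plate median of test compound wells and 100% = cytotoxic reference compound wells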
KLF5 inhibitor – KLF5 expression inhibitors, primary screen, DLD-1 cells, luminescence; 290,000 compounds, 0.23% hits; inhibition, % at 5 µM; DLD-1 KLF5 promoter-luciferase reporter;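 active means inhibition above a per-plate limit of that plate's mean compound inhibition plus 3 SD, cut at about 60% in these data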;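 further: 0% = DMSO wells and 100% = LY294002 at 200 µM; higher means less KLF5 promoter-driven luciferase light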
SKKanGAS inh – S. pyogenes SKKanGAS growth inhibitors in kanamycin, primary screen, streptokinase expression inhibitor project, SKKanGAS strain, BacTiter-Glo luminescence | inhibition, % at 7.5 µM | 6 h | 300,000 compounds, 1.3% hits;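 active means mean replicate score, as percent of positive control median, at least 50; inconclusive means mean below 50 but one replicate at or above 50; inactive means mean and every replicate below 50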;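 further: strain carries kanamycin resistance gene driven by streptokinase promoter and grows in 40 µg/ml kanamycin; loss of luminescence reflects streptokinase promoter inhibition or plain growth inhibition; 0% = median of DMSO wells and 100% = positive control at its reference dose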
CSC inhib – cancer stem cell viability inhibitors, primary screen, luminescence | inhibition, % at 7.5 µM | 300,000 compounds, 1.1% hits | cancer stem cell-like cells viability; in the data active means inhibition above about 75%; inconclusive means no clear call, values can overlap the other calls; tested in HMLE shEcad cells
aSyn 5UTR inh – MLPCN primary screen, SNCA 5' untranslated region. alpha-synuclein 5'UTR reporter, inhibitor activity. inhibition, % (tested at 7.5 µM). 300,000 compounds, 0.82% hits. AID 1813, 2009; in the data active means inhibition above about 60%; inconclusive means no clear call, values can overlap the other calls;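 further: H4 neuroglioblastoma cells stably carrying SNCA 5'UTR luciferase fusion; 0% = DMSO wells and 100% = positive control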
* marks the source's active call; other numbers are inactive results; ? = inconclusive; . = no result given. In the library only some 3% were active in any assay of this set; here they are far more common.

SMILES | IEC-6 cytotox | KLF5 inhibitor | SKKanGAS inh | CSC inhib | aSyn 5UTR inh
CCN(CC)S(=O)(=O)c1ccc(-n2cnc3cc(C)c(C)cc32)nc1 | -8 | -12 | 7 | 3 | -9
Cc1nc2sc3c(NCc4ccco4)ncnc3c2c2c1COC(C)(C)C2 | -9 | -14 | 5 | 85* | 41
CC(=NCc1ccco1)c1c(C)[nH]n(-c2nc3ccccc3s2)c1=O | -3 | -13 | -10 | 11 | 31
CC(C)(C)OC(=O)N1CCC(CNC(=O)c2ccc(F)cc2)CC1 | -3 | -24 | 18 | -6 | 8
Clc1ccc(Cl)c(OCCCCN2CCNCC2)c1 | 0 | -54 | 5 | 96* | 0
COc1cccc(OC)c1C(=O)Nc1cc(C)nn1-c1nc2ccccc2[nH]1 | 2 | -8 | 51* | 50 | -37
CCN(CC(=O)NC(C)(C)C)Cc1nc2c(Br)cc(Br)cc2c(=O)[nH]1 | 0 | -10 | 51* | . | 13
CCCCN(CCO)c1ncnc2sc(-c3ccccc3)cc12 | 13 | 9 | 45 | 33 | 34
CCOC(=O)CN1N=C(/C=C/c2ccc(C)cc2)CCC1=O | -9 | -16 | -17 | -13 | 33
CCCn1c(N2CCC(Cc3ccccc3)CC2)nc2c1c(=O)[nH]c(=O)n2C | -4 | 20 | 1 | 8 | 22
C(#CC12CC3CC(CC(C3)C1)C2)CN1CCOCC1 | -2 | -30 | 8 | 6 | -10
CCCC(/C=C/c1ccc(OC(C)=O)cc1)=C1/c2ccccc2C(=O)N1c1ccccc1 | . | . | . | 112* | .
Cc1ccc(C(=O)NNC(=O)CCCN2C(=O)/C(=C/c3ccccc3Cl)SC2=S)cc1 | -5 | -10 | 13 | 38 | 69*
Cc1ccc(NC(=S)N=Nc2c(O)n(C)c3ccc(S(=O)(=O)N4CCOCC4)cc23)cc1C | -3 | 8 | 10 | 2 | 77*
Cc1ccc2cc3c(N)c(C(=O)N4CC(=O)Nc5ccccc54)sc3nc2c1 | -5 | -4 | -1 | -7 | 82*
Cc1ccc(Oc2ncccc2C(=O)NCC(=O)O)cc1 | 4 | -50 | -1 | 13 | -3
NC(=O)c1sc2nc3c(c(-c4ccc(Cl)cc4)c2c1N)CCCC3 | 1 | 2 | 1 | -9 | 66*
CCOc1ccc(C2C(C(=O)c3ccc(C)o3)=C(O)C(=O)N2c2cc(C)on2)cc1OC (stereo not given) | 4 | -4 | 4 | -4 | 9
Cc1cc(Cl)ccc1OC(C)C(=O)Nc1cnn(CCCC(=O)O)c1 (stereo not given) | -3 | -29 | 5 | 9 | 10
Oc1c(C(Nc2cccc(C(F)(F)F)c2)c2ccncc2)ccc2cccnc12 (stereo not given) | -1 | 7 | 60* | 54 | 82*
Cc1cc(C)c2nc(SCC(=O)N3CC(=O)Nc4ccccc43)c(C#N)cc2c1 | 0 | -2 | 24 | 26 | 67*
Cc1ccc(NC(=O)Nc2ccc3c(c2)OCO3)nc1 | -5 | -75 | -15 | 4 | -193
COc1cc(CN2CCNC(=O)C2CC(=O)N(Cc2nccn2C)C(C)C)cc(OC)c1 (stereo not given) | 0 | -14 | -8 | -8 | 9
COC(=O)c1ccc(NC(=O)CCC(=O)c2ccc(F)cc2)cc1 | -3 | 4 | -6 | -6 | -5
COc1ccc(-c2cc3nc4n(c(=O)c3s2)CCC4)cc1 | 3 | -42 | 99* | 16 | ?
SMILES | IEC-6 cytotox | KLF5 inhibitor | SKKanGAS inh | CSC inhib | aSyn 5UTR inh
C=CC(=O)NCCCc1cc(C(C)(C)C)c(O)c(C(C)(C)C)c1 | -7 | -25 | 4 | -2 | 22
Fc1ccc(-c2[nH]ncc2CN2CCN(c3ccc(F)cc3)CC2)cc1 | 1 | -19 | 29 | -12 | 13
CN1CCN(NC(=O)c2ccc(Br)s2)CC1 | -4 | -8 | 5 | -19 | -1
COc1ccccc1CNC(=O)COC(=O)COc1ccccc1Cc1ccccc1 | . | . | 23 | -9 | -11
Cc1nc(N)nc(N)c1CCCc1ccc(Cl)c(Cl)c1 | . | . | 109* | 66 | 92*
O=[N+]([O-])c1c(NCCCO)cc(Sc2nc3ccccc3s2)c2nonc12 | -2 | -3 | 78* | -4 | -3
CCOC(=O)c1ccc(N/C(=N\S(=O)(=O)c2ccc(F)cc2F)c2ccccc2)cc1 | -4 | -3 | -5 | 8 | -48
Clc1nc2ccccc2cc1/C=N/Nc1nc2ccccc2[nH]1 | 13 | -41 | -8 | 5 | -97
CCCN1CCN(CCCNC(=O)Cn2nc(C)n3c(cc4cc(F)ccc43)c2=O)CC1 | 5 | -27 | -4 | -14 | -9
CSc1cccc(NC(=O)C2CCN(S(=O)(=O)c3ccc4c(c3)NC(=O)CO4)CC2)c1 | 6 | 6 | -9 | 2 | -4
O=C(NC1CCN(S(=O)(=O)c2ccccc2F)CC1)c1cccnc1 | -1 | -23 | 0 | -2 | 4
CC(C)n1nc(C(=O)OCn2nnc3ccccc3c2=O)c2ccccc2c1=O | -5 | -13 | -11 | -8 | -8
CC(=O)N(O)CCCCCNC(=O)CCC(=O)N(O)CCCCCNC(=O)CCC(=O)N(O)CCCCCN | 1 | -7 | -4 | 19 | 75*
O=C(NC(NC(=S)Nc1ccc(Cl)cc1Cl)C(Cl)(Cl)Cl)c1cccc([N+](=O)[O-])c1 (stereo not given) | -1 | 13 | 106* | 128* | -1
CCOC(=O)N1C(=O)[C@@](c2ccc(Cl)cc2)(C(C)C)N1C(=O)OCC | 2 | 3 | 3 | 78* | 0
Cc1cc(Nc2ccccc2)nn1C(=O)c1ccc(Br)cc1 | 0 | -25 | 50* | 2 | -4
COc1ccccc1NC(=O)NC1(C(=O)N2CCN(C)CC2)CCCCC1 | -3 | -2 | 1 | -8 | 2
C/C(=N\NC(=O)C1COc2ccccc2O1)c1ccccn1 (stereo not given) | 2 | -15 | 25 | 5 | 98*
Cc1onc(-c2ccccc2)c1C(=O)NNC(=S)NC(=O)c1ccc(Cl)cc1Cl | 4 | 8 | 80* | -1 | 11
Cc1ccccc1OCc1nc2ccccc2c(=O)n1/N=C/c1c[nH]c2ccccc12 | -3 | -25 | 7 | 12 | -30
COc1cc(OC)c(C(=O)Nc2cccc3ccccc23)cc1OC | 9 | -59 | -8 | 5 | -21
O=C(N1CCN(c2ccccc2F)CC1)C12CC3CC(CC(C3)C1)C2 | -4 | -8 | 5 | 22 | 0
C#CCOc1ccc(/C=C2\SC(=S)N(Cc3cccnc3)C2=O)cc1 | -2 | -25 | 6 | 79* | -82
CCCSc1nsc(NC(=O)C(c2ccccc2)c2ccccc2)n1 | 4 | -11 | 100* | 122* | 25
COc1ccc(-c2csc(Nc3ccc(S(N)(=O)=O)cc3)n2)cc1OC | -3 | -25 | 2 | 17 | 62*
SMILES | IEC-6 cytotox | KLF5 inhibitor | SKKanGAS inh | CSC inhib | aSyn 5UTR inh
Cc1nn(C)c(C(=O)Nc2ccc(S(=O)(=O)NC34CC5CC(CC(C5)C3)C4)cc2)c1Br | -1 | -21 | 53* | . | 24
CCc1ccc(N=C2NC(=O)/C(=C/c3cc(OC)c(O)c(OC)c3)S2)cc1 | -4 | -40 | 59* | 68 | 15
CC(C)(C)c1ccc(-c2noc(-c3ccc4c(c3)CCO4)n2)cc1 | 4 | -60 | 82* | 38 | -157
CC(C)NC(=O)NC(=O)COC(=O)Cc1c(F)cccc1Cl | 1 | 3 | -1 | -8 | 1
Cc1ccc(C(=O)N2N=C(c3ccc(Br)cc3)CC2c2ccccc2O)cc1 (stereo not given) | 4 | 4 | 33 | 112* | -7
O=C(O)c1cccc(NC(=O)c2ccc3c(c2)C(=O)N(C2CCCCC2)C3=O)c1 | -9 | -129 | 16 | -18 | -36

Assay outcomes deposited in PubChem BioAssay by several laboratories.
